Compounds with a hit are over-represented: about 7.3% of the library has one in this group of screens.
IP6K1 inh – Primary qHTS assay for small molecule inhibitors of Inositol hexaphosphate kinase 1 (IP6K1) | IP6K1 kinase, ADP-Glo luminescence, 2 h; active compounds read low | activity change, % (series mostly up to about 58 µM) | actives 0.81% (n = 140,000) | AID 1645851, 2021; in the data active means activity change below about -25%
Target sequence (Q92551 whole entry, looked up): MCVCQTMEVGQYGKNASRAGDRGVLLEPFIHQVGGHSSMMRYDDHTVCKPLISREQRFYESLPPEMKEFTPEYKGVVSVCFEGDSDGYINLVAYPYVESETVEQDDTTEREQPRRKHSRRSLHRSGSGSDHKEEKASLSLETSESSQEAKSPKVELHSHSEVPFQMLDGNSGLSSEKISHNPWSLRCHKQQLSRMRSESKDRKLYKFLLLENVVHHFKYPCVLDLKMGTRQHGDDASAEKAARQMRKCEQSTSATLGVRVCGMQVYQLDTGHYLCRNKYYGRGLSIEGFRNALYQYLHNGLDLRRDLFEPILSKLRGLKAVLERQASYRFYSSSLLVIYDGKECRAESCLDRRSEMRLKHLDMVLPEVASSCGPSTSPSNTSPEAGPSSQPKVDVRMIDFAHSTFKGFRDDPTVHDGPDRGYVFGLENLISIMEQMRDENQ
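ADP-Glo luminescence measures ADP made by human IP6K1 during a 2 h RT reaction with ATP/IP6 (mix at 1.3 mM/130 uM); top library doses 57.5 and 19.1 uM final.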
SNCA expr inh – Primary qHTS assay for inhibitors of alpha-synuclein gene (SNCA) expression. actives 0.17% (n = 140,000). Potency, µM (titrated, usually from 57.2 µM), hits mostly inhibitors. HEK-293 SNCA-luciferase knock-in, luminescence, 24 h; further: nearly all actives have a fitted effect of over 45% in size
3T3 cytotox – Cytotoxic Profiling in NIH 3T3 Cell Line of Diverse Libraries Using Quantitative High-Throughput Screening; Potency, µM (highest dose often 96.7 µM), usual class: inhibitors; actives 4.3% (n = 94,000); NIH 3T3 viability, CellTiter-Glo ATP luminescence, 48-72 h; AID 1345082, 2018; further: nearly all actives have a fitted effect of over 55% in size
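NIH 3T3 cells at 400 cells/well received 23 nL of compound by pintool and were incubated 48 or 72 h at 37 °C. Viability was read as ATP-coupled CellTiter-Glo luminescence.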
HEK293 viab – GF-AFC viability counterscreen for inhibitors of alpha-synuclein gene (SNCA) expression; HEK-293-SNCA-luc viability, GF-AFC fluorescence, 24 h; Potency, µM (top dose mostly 57.1 µM), usual class: cytotoxic; actives 0.12% (n = 150,000); AID 1671193, 2021; further: nearly all actives have a fitted effect of over 30% in size
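Cytotoxicity counterscreen: after 24 h compound treatment of genome-edited SNCA-luciferase HEK-293 cells, live-cell protease substrate GF-AFC read by fluorescence after 30 min; activity scaled between DMSO (0%) and medium-only (-100%), curves Hill-fitted.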
HEK293 tox – Cytotoxic Profiling in HEK 293 Cell Line of Diverse Libraries Using Quantitative High-Throughput Screening; HEK 293 viability, ATP luminescence (CellTiter-Glo), 48-72 h; Potency, µM (top dose mostly 115 µM), usual class: inhibitors; actives 6.6% (n = 94,000); further: nearly all actives have a fitted effect of over 60% in size
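qHTS cytotoxicity; HEK 293, 250 cells/well; compound pinned; 48 or 72 hr, 37 degree Celsius, 5% CO2, 95% humidity; CellTiter-Glo, 10 min RT; luminescence (ATP).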
Luciferase inh – Firefly luciferase inhibition profiling of diverse chemical library using quantitative high-throughput screening; AID 1347043, 2019; purified P. pyralis luciferase, luminescence, biochemical; Potency, µM (series often up to 115 µM), usual class: inhibitors; actives 2.5% (n = 76,000); Luciferin 4-monooxygenase (Photinus pyralis), P08659; further: nearly all actives have a fitted effect of over 65% in size
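Cell-free enzyme assay, 10nM P. pyralis luciferase, luciferin and ATP each at 10uM. Inhibition profiled over a 6-point titration, read as luminescence.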
A number is an active result; . = inactive; ? = inconclusive; / = no result given; [ ] = another dose, or the depositor's remark. Unless noted, the call rests on the fitted dose curve; in most records, active means well fitted curve in the direction sought with a large enough effect; inconclusive means small, poorly fitted or top-dose-only effect, or another doubt; inactive means no such curve, though single readings can be large; an effect the other way counts as inactive or inconclusive.

SMILES	IP6K1 inh	SNCA expr inh	3T3 cytotox	HEK293 viab	HEK293 tox	Luciferase inh
Cc1noc(C)c1-c1cc2cc(CO)oc2c(N2CCS(=O)(=O)CC2)n1	.	.	?	.	.	.
Cc1ccc(NC(=O)CN2C(=O)NC(c3ccc(Cl)cc3)C3=C2COC3=O)cc1Cl (configuration not stated)	.	?	28µM	?	32µM	?
CCOC(=O)c1ccc(NC(=O)Cn2c(-c3cnccn3)nc(C)c(C)c2=O)cc1	.	?	.	.	?	.
COc1ccccc1N1CCN([C@H]2[C@@H]3OC[C@@H](O3)[C@@H](NCc3ccc(F)cc3)[C@@H]2O)CC1	.	.	.	.	.	.
Cc1ccc(-c2cn3c(n2)CO[C@@H](CNS(C)(=O)=O)C3)cc1	.	.	.	.	.	.
c1ccc(COc2ccccc2CN2CCC3(CCNCC3)C2)cc1	.	.	22µM	.	28µM	.
Cc1noc(-c2ccco2)c1C(=O)NCCC(c1ccccc1)c1ccccc1	.	.	?	.	39.8µM	.
COc1cccc(Nc2ncc(-c3c(C)noc3C)c3c2OCC3)c1	.	.	?	.	?	.
CCOC(=O)C1(C/C=C/c2ccccc2)CCCN(C(=O)C2CCOCC2)C1 (configuration not stated)	.	.	.	.	89µM	.
CC(C)CCN1CC(CN[S+](=O)([O-])c2ccccc2)C2(C1)CN(c1ccccc1)C2 (configuration not stated)	.	.	45µM	.	?	.
CN1CC(=O)N(C2CCNCC2)Cc2c(NCCCc3ccccc3)ncnc21	.	?	.	.	?	/
Cc1c(C(=O)Nc2ccc(F)cc2F)nnn1-c1ccccc1Br	.	.	/	.	/	/
Cc1ccc(OCC(=O)N2CCOc3ccc(CN4CCc5ccccc5C4)cc3C2)cc1	.	.	40µM	.	?	.
CC(C)[S+](=O)([O-])NCCNC(=O)c1cccc(-c2ccsc2)c1	.	.	.	.[12.5 µM]	?	/
COc1ccc(CN2CCCC23Cc2ccccc2CNC3=O)cc1 (configuration not stated)	.	.	.	.	.	/
Cc1cccc(NC(c2cccc(Cl)c2)c2ccc3cccnc3c2O)n1 (configuration not stated)	.	8.91µM	/	.	/	/
COc1ccc(C(=O)N2CCN(c3cc(-c4ccc(Cl)cc4)[nH]n3)CC2)cc1OC	.	?	?	?	35.5µM	.
Cc1ccc(CNC(=O)C2Cn3cccc3C(=O)N2CC(C)C)o1 (configuration not stated)	.	.	.	.	.	.
O=C(C[C@@H]1CCNC[C@@H]1Cc1cc(-c2ccccc2)on1)NC1CCCCC1	.	.	?	.	100µM	.
CC(C)c1nnsc1Cn1ncc(N(C)CCc2ccccc2)cc1=O	.	.	?	.	89.1µM	.
O=C(C[C@@H]1CCNC[C@@H]1Cc1cc(CC2CCCCC2)on1)NCc1ccco1	.	.	100µM	.	45µM	.
COc1ccc(C(=O)N2CCC3(CC2)CC(N(Cc2ccccc2)C2CC2)CCO3)cc1 (configuration not stated)	.	?	?	.	?	.
C[C@@H]1CN(Cc2nc3c(n2Cc2ccccc2)C(=O)N(Cc2ccccc2F)CCN3)C[C@H](C)O1	.	.	?	.	?	.
O=C(NC1CCCCC1)c1ccc2nnc(-c3cccc(C(F)(F)F)c3)n2c1	.	.	?	.	32µM	/
O=C(c1nnc(CN2CCC(F)(F)CC2)n1-c1cccnc1)N1CCC[C@@H]1C(c1ccccc1)c1ccccc1	.	.	25µM	.	.	.
SMILES	IP6K1 inh	SNCA expr inh	3T3 cytotox	HEK293 viab	HEK293 tox	Luciferase inh
Cc1nn(-c2ccccc2)c2c1C(C)N(C1CCN(C(=O)c3ccccc3F)C1)C2=O (configuration not stated)	.	/	?	/	?	/
O=C(c1ccc(F)cc1)N1CCC2(CC1)CC(N(Cc1ccccc1)C1CC1)CCO2 (configuration not stated)	.	.	?	.	?	.
CCS(=O)(=O)c1oc(-c2ccc(F)cc2)nc1S(=O)(=O)c1ccc(Br)cc1	.	?	/	15.8µM	/	/
CC(=O)N[C@H]1C[C@@H](Cc2cc(CN(C)c3ccccc3)on2)C1(C)C	.	.	.	.	79.4µM	.
COc1cc(OC)cc(C(=O)NC2CCN(c3cc(C(F)(F)F)nc(C)n3)CC2)c1	.	.	?	.	.	.
COc1cccc(-c2noc(CC3CCN(C(=O)c4ccc(C(C)C)cc4)CC3)n2)c1	.	.	?	.	35.5µM	.
CC[C@H]1CN(S(=O)(=O)c2ccc(OC)cc2)CC[C@H]1CC(=O)N1CCOCC1	.	.	?	.	?	.
COc1ccc(CC(=O)Nc2ccc([C@@H](O)[C@H]3COCC(=O)N3Cc3ccc(C(F)(F)F)cc3)cc2)cc1	.	?	?	.	32µM	.
O=C(NC1CCN(C(=O)c2ccc(-c3cccs3)cc2)CC1)c1ccc(F)cc1	.	.	.	.[12.5 µM]	?	/
O=C(c1ccc(-c2ccc(N3CCSCC3)nc2)cc1)N1CCOCC1	.	.	35µM	.	25µM	?
C=CC(C)(O)CC/C=C(\C)COC1O[C@H](CO)[C@@H](O)[C@H](O)[C@H]1O (some centres not stated)	-34.3	/	/	?	/	/
CCCCCNC(=O)CC(c1cccc(OC)c1OC)c1c[nH]c2ccccc12 (configuration not stated)	.	.	?	.	?	.
CCCc1cc(N2CCC(NCCOC(C)C)CC2)nc(C)n1	.	.	.	.	.	.
CC(=O)Nc1ccccc1-c1nccc2c(=O)cc(N(C)c3ccccc3)oc12	.	.	?	.	.	.
O=C(NC1CCCCCCC1)C1CCN(C(=O)c2ncn3c2COC(c2ccccc2)C3)CC1 (configuration not stated)	.	.	.	.	.	18µM
COc1cccc(CNC(=O)c2cc3n(n2)CC(c2ccc4c(c2)OCO4)OC3)c1 (configuration not stated)	.	.	?	.	?	.
COc1ccc(C2Cn3cnc(C(=O)N4CCC(C(=O)NCc5cccnc5)CC4)c3CO2)cc1 (configuration not stated)	.	.	.	.	.	.
CN(CC(=O)N1CCC(CCOc2ccc(F)cc2)C1)S(=O)(=O)c1ccc2c(c1)oc(=O)n2C (configuration not stated)	.	?	?	?	35µM	.
Cc1ccc(NC(=O)C2CCN(C(=O)c3ncn4c3COC(c3ccc(F)cc3)C4)CC2)cc1Cl (configuration not stated)	.	.	?	.	?	28µM
CC1(C(=O)Nc2ccccc2)COCc2cnc(Nc3ccccc3)nc21 (configuration not stated)	.	.	?	.	79µM	.
O=C(c1nnc(COc2cc(F)cc(F)c2)n1-c1ccccc1)N1CCC[C@@H]1c1cccc(F)c1	.	.	40µM	.	?	.
Cn1cc(CN2CCOC[C@H]2c2ncc(C(C)(C)C)[nH]2)c2ccccc21	.	.	?	.	63µM	.
